In all, about 300,000 compounds went through this assay and about 37,000 (12%) were called active. Only a selection was taken, and actives are over-represented in it overall. A number with no mark means an inactive call. Cut-off read from the data, not from the text of the source: active = max response mostly above about 13% (no sharp cut-off); inactive = mostly below about 14%.
Assay: Cycloheximide Counterscreen for Small Molecule Inhibitors of Shiga Toxin; note: read at 38.3 µM for the half of the compounds with a filed dose; 0% is about no effect
Conditions: cell reporter, cycloheximide protein synthesis inhibition counterscreen; stronger effect = higher value

Structure (SMILES) | max response
COc1ccc(Cl)cc1C(=O)Nc1ccc(N(C)C(C)=O)cc1 | 34.7% (active)
Cc1cc(/C=N/NC(=O)c2cccnc2)c(C)n1CC(C)C | 42.1% (active)
CC1CCC(C(C)C)C(=O)/C1=C\c1ccc(NC(=O)CCC(=O)O)cc1 (stereo not given) | -5.07%
CC[C@@H](C)[C@H](NC(=O)CCc1c(C)c2cc3c4c(oc3c(C)c2oc1=O)CCCC4)C(=O)O | 9.7%
Cc1c(C(=O)N2CCCC2)c(S(=O)(=O)NCC(C)c2ccccc2)c(C)n1C (stereo not given) | -6.59%
COc1ccc(/C=N/NC(=O)Nc2ccc3nsnc3c2)c(OC)c1 | -1.93%
Cc1ccc(S(=O)(=O)Nc2nc(C)cc(N/N=C/c3ccc(O)cc3)n2)cc1 | -2.44%
CC(C)(C)c1ccc(C(=O)N2CCC(C(=O)N3CCCCC3)CC2)cc1 | -2.39%
Fc1cc(F)c2nc(N3CCOCC3)sc2c1 | 36.9% (active)
COC(=O)CCC(=O)N1CCCC(CO)(Cc2ccccc2)C1 (stereo not given) | 32.1% (active)
COCCCNCCOCCOc1ccc(Cl)cc1Br | -3.84%
COc1ccc(C2CC(=O)NC(=O)C2)cc1 | 5.71%
O=C(Nc1ccc(N2CCOCC2)c(Cl)c1)c1ccc(S(=O)(=O)N2CCOCC2)cc1 | 5.48%
O=C(c1cc(COc2ccc(F)c(F)c2)on1)N1CCOCC1 | 42.1% (active)
O=c1c(-c2ccccc2Cl)c[nH]n1-c1ccccc1 | 8.14%
COc1ccc(-n2cc(CN(C)Cc3n[nH]c(=O)[nH]3)c(-c3cccc(F)c3)n2)cc1 | 4.9%
CSc1nc2sc3c(c2c(=O)[nH]1)CCc1ccccc1-3 | -2.09%
C[C@H]1CCC[C@@]2(C)CCCC[C@]12O | 12.1%
COc1ccc([C@H]2[C@H](C(C)=O)N3N=Cc4ccccc4C3C23C(=O)OC(C)(C)OC3=O)cc1 (stereo not given in full) | 12.2%
O=C(C[n+]1cc(-c2ccc(Cl)c(Cl)c2)n2c1CCC2)c1cccs1 | -1.98%
CCOc1ccc(N(CC(=O)NCCc2ccc(F)cc2)S(=O)(=O)c2ccccc2)cc1 | 0.706%
CC(C)(C)NC(=O)c1ccc(Cn2cc(C(F)(F)F)ccc2=O)cc1 | -2.26%
CCOC(=O)C(CC)Sc1ncnc2c1nnn2-c1ccc(F)cc1 (stereo not given) | -1.76%
O=C1/C(=C/c2coc3ccc(O)cc3c2=O)SC(=S)N1c1ccccc1 | -2.68%

Structure (SMILES) | max response
CSC(=S)N/N=C/c1c[nH]c2ccccc12 | 19.8% (active)
O=C(c1ccco1)N1CCN(Cc2cccc(C(F)(F)F)c2)CC1 | -3.76%
COc1ccc(Nc2nc(N)nc(CSC(=S)N3CCC(C)CC3)n2)cc1 | 47.2% (active)
CCN(CC)C(=O)CSc1ncnc2c1cnn2-c1ccccc1 | 38.4% (active)
O=C(Nc1c2c(nn1-c1cccc(Cl)c1)CS(=O)(=O)C2)c1cccs1 | -4.62%
COc1ccccc1NC(=O)C1CCN(C(=O)c2ccc(C(C)(C)C)cc2)CC1 | -1.21%
COc1ccc(OC)c2[nH]c(=O)c(CCNC(=O)C(=O)c3c[nH]c4ccccc34)cc12 | -1.63%
CC(=O)Nc1ccc(CN2CCC(Oc3ccc(C(=O)N4CCCC4)cc3)CC2)cc1 | -0.693%
COc1cccc(OCc2nnc3n2N=C(c2ccccc2)C(CC(=O)O)S3)c1 (stereo not given) | 9.69%
Cc1cc(S(=O)(=O)NCc2ccccn2)c(Cl)cc1Cl | -3.82%
O=S(=O)(Nc1nccs1)c1ccc2c(c1)OCCO2 | 13.4%
CCCCOP(=O)(c1ccc(N(C)C)cc1)C(O)c1cc(OC)ccc1OC (stereo not given) | -3.9%
CC(=O)Nc1cccc(/C(C)=N/NC(=O)c2c(-c3ccccc3Cl)noc2C)c1 | 0.404%
Cc1cc(Nc2ccccc2)n(C(=O)c2ccc(N)cc2)n1 | 24% (active)
O=c1[nH]c2ccc(S(=O)(=O)N3CCCC3)cc2[nH]1 | -1.27%
CCOC(=O)N1CCN(C(=O)C(C)NC(=O)c2ccco2)CC1 (stereo not given) | 1.53%
O=C(CN1CCc2cc3c(cc2C1)OCCCO3)Nc1ccccc1 | 5.97%
CCOc1ccccc1C(=O)NC1CC2CCCC(C1)N2Cc1ccccc1 (stereo not given) | -3.26%
O=C(CCS(=O)(=O)c1ccccc1)Nc1nc2c(s1)CCCC2 | 5.94%
O=C(Nc1cccc(Cl)c1)Nc1nnc(-c2ccccc2)o1 | -4.47%
CN(Cc1nc2ccc(F)cc2[nH]1)Cc1nc(CC2CC2)no1 | -0.7%
CCCCn1nc(C(=O)Nc2ccc(S(=O)(=O)Nc3ncccn3)cc2)c2ccccc2c1=O | -8.36%
Cn1c(CCCOc2ccc(Cl)cc2Cl)n[nH]c1=S | 16.1% (active)
O=C(NC1CCCCCC1)c1cccnc1Sc1ccc(Cl)cc1 | -2.31%

Structure (SMILES) | max response
COc1ccccc1OCc1nc2ccccc2s1 | 27.4% (active)
CCOc1ccc(NC(=O)CCC(=O)NNC(=O)NC2CCCCC2)cc1 | -3.92%
Cc1ccc(S(=O)(=O)c2nc(-c3cccs3)oc2NCc2cccnc2)cc1 | 7.52%
CC(=O)Oc1cccc(C(=O)Nc2ccccc2NC(=O)c2cccc(OC(C)=O)c2)c1 | 4.65%
O=C(CN1C(=O)CSC1=O)N1CCCC(Nc2ccc(F)cc2)C1 (stereo not given) | -1.37%
COc1cc(C(=O)NC(=S)NCc2ccco2)cc(OC)c1OC | 2.82%
Cc1cc(NC(=O)CCC(=O)N(CC(=O)NC2CCCC2)c2ccc(F)cc2)no1 | -7.13%
COc1cccc(NC(=S)N(Cc2ccc(C)cc2)Cc2ccccn2)c1 | 0.648%
NS(=O)(=O)c1ccc(CCNC(=O)c2nc(CS(=O)(=O)c3ccc(Cl)cc3)no2)cc1 | -2.33%
O=C1c2ccccc2C(=O)c2c1cccc2N1CCN(Cc2ccccc2)CC1 | 1.13%
COc1ccc(/C=N/Nc2nc3ccccc3c(=O)[nH]2)cc1 | 43.2% (active)
Cc1cc(C(=O)N/N=C/c2cc([N+](=O)[O-])cc(C)c2O)n[nH]1 | 4.92%
CC1CCCC(NC(=O)c2cccc(N3CCCC3=O)c2)C1C (stereo not given) | 44.4% (active)
CCCn1nnnc1NCc1ccc(CC)cc1 | 15.5%
CCC(C)C(NC(=O)C1CCC(=O)N1C(=O)OCc1ccccc1)C(=O)NC(C(=O)N1CCCC1C(N)=O)C(C)CC (stereo not given) | -2.75%
O=S(=O)(Oc1ccccc1C(=S)N1CCOCC1)c1ccc(Cl)cc1 | -1.08%
CS(=O)(=O)N1CCc2cc(C(=O)Nc3ccccc3Br)ccc21 | 30.9% (active)
Cc1snc(SCc2c(F)cccc2Cl)c1C#N | -2.84%
Cc1nc2nc[nH]n2c(=O)c1C/C=C/c1ccccc1 | 10.1%
CC(C)=N/N=C1/NC(=O)C(Cc2ccccc2)S1 (stereo not given) | -3.98%
CCOc1ccc(NC(=O)c2ccccc2NS(C)(=O)=O)cc1 | 15.1% (active)
N#C/C(=C1\CCCN1)c1nc(-c2ccccc2)cs1 | 23% (active)
Cc1noc(/C=C/c2ccco2)c1S(=O)(=O)N1CCC(C(=O)Nc2ccc(Cl)cn2)CC1 | 14.7%
O=C(/C=C/c1cccc([N+](=O)[O-])c1)N1CCN(Cc2ccccc2)CC1 | 21.5%

Structure (SMILES) | max response
COc1ccc(-c2noc(-c3ccc(C)cc3)n2)cc1 | 39.5% (active)
COCCCNC(NC(=O)c1ccc(C)cc1)C(Cl)(Cl)Cl (stereo not given) | 0.737%
NS(=O)(=O)c1cccc(NC(=O)COC(=O)/C=C/c2ccco2)c1 | 0.371%
O=C(NCC(=O)N1CCN(c2ncc(C(F)(F)F)cc2Cl)CC1)c1ccc(Br)o1 | -1.14%
Cc1ccc2c(cnn2C(=O)CCC(=O)NC2CCCC2)c1 | 1.35%
Cc1cc(-c2ccccc2)nc(N2CCC(C(=O)NC34CC5CC(CC(C5)C3)C4)CC2)n1 | 27.8% (active)
O=C(CCCOc1ccc(Cl)cc1Cl)NNC(=O)C1CCC1 | 3.02%
N=c1n(Cc2ccc(Cl)cc2)c2ccccc2n1CC(O)c1ccco1 (stereo not given) | -4.56%
CC1CCCN(S(=O)(=O)c2ccc(-c3ccc(=O)[nH]n3)o2)C1 (stereo not given) | -2.93%
COC(=O)c1cc(NC(=O)C2C3C=CC(C3)C2C(=O)O)cc(C(=O)OC)c1 (stereo not given) | -3.42%
COc1cc(C)c(C)cc1S(=O)(=O)N1CCCc2ccccc21 | 17.6% (active)
CN=C1S/C(=C\c2c(OC)cc(OC)cc2OC)C(=O)N1C | -4.61%
Cc1ccccc1-c1nnc(SCC(=O)NCc2ccc3c(c2)OCO3)n1C | -2.35%
CC(C)(C)NC(=O)C(=O)NN=C1CCCCCCC1 | 17.4%
C/C(=N\NC(=O)c1ccccc1F)c1ccccn1 | 31.8% (active)
O=C1CSC(c2cccc(F)c2)N1c1ccc(O)cc1 (stereo not given) | -1.44%
CCOC(=O)C1=C(c2ccccc2)NC(=O)NC1c1cc(OC)c(OC)cc1OC (stereo not given) | 1.07%
O=C(CCc1ccccc1F)N1CCN(c2ccccc2)CC1 | 0.391%
CC1CCN(C(=O)c2ccc3c(c2)NC(=O)CN3)CC1 | -6.43%
COc1ccc(C(=O)OCC(=O)NCCCc2ccccc2)cc1OC | 0.591%
COc1ccccc1N1CCN(/N=C\C(Br)=C\c2ccccc2)CC1 | 21.4%
O=C(Nc1nccs1)c1cc(S(=O)(=O)N2CCOCC2)c(Cl)cc1Cl | -3.9%
Cc1ccc(C(=O)NCC(=O)NCc2cc(=O)n(C)c(=O)n2C)cc1 | -0.788%

From PubChem BioAssay AID2314 (National Center for Advancing Translational Sciences (NCATS), 2010)
